Laboratory results: PubChem BioAssay (NCATS)
Records with an inconclusive call do not appear. Unmarked numbers belong to inactive results. Active and inactive are the calls of the source. Calls come from the whole dose curve; as a rule, active = well fitted curve in the direction sought with a large enough effect; inconclusive = small, poorly fitted or top-dose-only effect, or another doubt; inactive = no such curve, though single readings can be large; an effect the other way counts as inactive or inconclusive.

How the values were obtained:
[1] = target: Aldehyde dehydrogenase, mitochondrial (Homo sapiens) (UniProt P05091); test: qHTS for Inhibitors of the Aldehyde Dehydrogenase Family (ALDH2) Primary screen (AID 2061308); settings: ALDH2 enzyme inhibition qHTS, 1536-well; series mostly up to 56 µM;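 note: plate controls were vehicle for no effect and reference inhibitor for full effect; nearly all actives have a fitted effect of over 55% in size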
[2] = target: Retinaldehyde dehydrogenase 3 (Homo sapiens) (UniProt P47895); test: qHTS for Inhibitors of the Aldehyde Dehydrogenase Family (ALDH1A3) Primary screen (AID 2061315); settings: ALDH inhibition qHTS; series mostly up to 56 µM;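 note: plate controls were DMSO vehicle for no effect and reference inhibitor for full effect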
[3] = target: Aldehyde dehydrogenase 1A1 (Homo sapiens) (UniProt P00352); test: qHTS for Inhibitors of the Aldehyde Dehydrogenase Family (ALDH1A1) Confirmatory screens (AID 2061316); settings: ALDH inhibition qHTS; series mostly up to 47.3 µM; note: potency is the fitted concentration of half-maximal effect; nearly all actives have a fitted effect of over 65% in size
[4] = BET inhibitor-based combinations targeting novel dependencies in MECOM-rearranged (r) AML: SET-2 cell line (AID 2202231); settings: SET-2 AML cells viability, CellTiter-Glo luminescence, 48 h; viability: active compounds read low, concentration not given here; note: nearly all actives have a fitted effect of over 35% in size; note: potency is the fitted concentration of half-maximal effect;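 for viability: plate controls were DMSO treated cells for no effect and wells without cells for full effect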
Method in brief: (§1)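 Each compound was tested at eleven concentrations on cells seeded at 500/well. After two days' incubation, ATP-based luminescence reported viability; responses relative to DMSO and blank wells yielded AUC and cell-line-centred Z-AUC.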

[5] = BET inhibitor-based combinations targeting novel dependencies in MECOM-rearranged (r) AML: OCI-AML3 cell line (AID 2202232); settings: CellTiter-Glo luminescence, 48 h; Potency: OCI-AML3 viability; series mostly up to 46 µM; note: potency is the fitted concentration of half-maximal effect; nearly all actives have a fitted effect of over 35% in size
Method in brief: as §1

[6] = BET inhibitor-based combinations targeting novel dependencies in MECOM-rearranged (r) AML: MV-4-11 cell line (AID 2202233); settings: MV-4-11 AML viability, CellTiter-Glo luminescence, 48 h; series mostly up to 46 µM; note: nearly all actives have a fitted effect of over 45% in size; note: potency is the fitted concentration of half-maximal effect
Method in brief: (§2)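 First, 500 cells per well were seeded; next, drugs were pinned as 11-point doses; then plates sat 48 hr in the incubator; finally CellTiter-Glo was added and luminescence read, with AUC and Z-AUC computed.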

[7] = BET inhibitor-based combinations targeting novel dependencies in MECOM-rearranged (r) AML: HNT-34 cell line (AID 2202234); settings: HNT-34 AML viability, CellTiter-Glo luminescence, 48 h; series mostly up to 46 µM; note: nearly all actives have a fitted effect of over 35% in size; note: potency is the fitted concentration of half-maximal effect
Method in brief: as §2

[8] = BET inhibitor-based combinations targeting novel dependencies in MECOM-rearranged (r) AML: UCSD-AML1 cell line (AID 2202235); settings: UCSD-AML1 AML cells viability, CellTiter-Glo, 48 h; series mostly up to 46 µM; note: nearly all actives have a fitted effect of over 40% in size; note: potency is the fitted concentration of half-maximal effect
Method in brief: as §2

[9] = BET inhibitor-based combinations targeting novel dependencies in MECOM-rearranged (r) AML: AML-191 cell line (AID 2202236; note: nearly all actives have a fitted effect of over 35% in size; note: potency is the fitted concentration of half-maximal effect); settings: AML-191 viability, CellTiter-Glo luminescence, 48 h; series mostly up to 46 µM
Method in brief: as §1

[10] = BET inhibitor-based combinations targeting novel dependencies in MECOM-rearranged (r) AML: AML-194 cell line (AID 2202237; note: nearly all actives have a fitted effect of over 40% in size; note: potency is the fitted concentration of half-maximal effect); settings: AML-194 (MECOM-r AML) viability, CellTiter-Glo, 48 h; series mostly up to 46 µM
Method in brief: as §1

SMILES | Potency [1] | Potency [2] | Potency [3] | Potency [4] | Potency [5] | Potency [6] | Potency [7] | Potency [8] | Potency [9] | Potency [10] | viability [4]
O=C([C@H](Cc1ccc(O[S+](=O)([O-])c2ccccn2)cc1)N[S+](=O)([O-])c1cccc2cnccc12)N1CCN(c2ccccc2)CC1 | inactive | inactive | 7.98 µM (active) |  |  |  |  |  |  |  | 
Nc1ccc(C(=O)c2cc3c(ccc4ccccc43)[nH]2)cc1 | inactive | inactive |  | 30.3 µM (active) | 6.79 µM (active) | 3.82 µM (active) | 2.41 µM (active) | 2.7 µM (active) | 1.52 µM (active) | 2.41 µM (active) | 
CN(C)c1cccc(N2CCN(c3nn4c(=O)c5ccccc5nc4s3)CC2)c1 | inactive | inactive | 10.1 µM (active) |  |  |  |  |  |  |  | 
C[C@@H]1CCN(C(=O)CC#N)C[C@@H]1N(C)c1ncnc2[nH]ccc12 | inactive | inactive |  | 1.48 µM (active) |  |  |  |  |  |  | 
Nc1scc2c(C(=O)O)nn(-c3ccccc3)c(=O)c12 | inactive | inactive | 5.04 µM (active) |  |  |  |  |  |  |  | 
COc1ccc(-c2ccc3ncc4c(c3c2)n(-c2ccc(N3CCNCC3)c(C(F)(F)F)c2)c(=O)n4C)cn1 | inactive | inactive |  | 0.332 µM (active) | 0.235 µM (active) | 0.105 µM (active) |  | 0.0525 µM (active) | 0.132 µM (active) | 0.118 µM (active) | 
COC(=O)N[C@@H](C)CNc1nccc(-c2cn(C(C)C)nc2-c2cc(Cl)cc(NS(C)(=O)=O)c2F)n1 | inactive | inactive |  | 2.63 µM (active) | 1.66 µM (active) | 2.35 µM (active) | 0.833 µM (active) | 2.63 µM (active) | 1.66 µM (active) | 2.09 µM (active) | 
Nc1[nH]nc2nnc(-c3c(-c4ccccc4)nn4ccccc34)cc12 | inactive | inactive |  |  | 14.8 µM (active) | 10.5 µM (active) |  | inactive | 18.6 µM (active) | inactive | 111%
Cc1c(C(=O)OCC(C)(C)C)[nH]c2c1C(=O)CC(c1ccco1)C2 (stereo not drawn) | inactive | inactive | 0.896 µM (active) |  |  |  |  |  |  |  | 
C[C@H]1[C@@H](OC(=O)CCC(=O)O)O[C@@H]2O[C@@]3(C)CC[C@@H]4[C@H](C)CC[C@@H]1[C@@]24OO3 | inactive | inactive |  | 3.72 µM (active) | 4.17 µM (active) | 1.66 µM (active) | 2.95 µM (active) | 8.33 µM (active) | 5.25 µM (active) | 9.34 µM (active) | 
CCCCCCCCCCCCCCCCOCCCOP(=O)(O)COC(CO)Cn1ccc(N)nc1=O (stereo not drawn) | inactive | inactive |  |  | 20.9 µM (active) | inactive | inactive | 10.5 µM (active) | inactive |  | 118%
CC(=O)O[C@H]1C(=O)[C@@]2(C)C([C@H](OC(=O)c3ccccc3)[C@]3(O)C[C@H](OC(=O)[C@H](O)[C@@H](NC(=O)c4ccccc4)c4ccccc4)C(C)=C1C3(C)C)[C@]1(OC(C)=O)CO[C@@H]1C[C@@H]2O (stereo partly drawn) | inactive | inactive |  | 0.148 µM (active) | 0.0059 µM (active) |  | 0.0042 µM (active) |  | 0.0209 µM (active) |  | 
CN1CCN(C2CCC(n3cc(-c4ccc(Oc5ccccc5)cc4)c4c(N)ncnc43)CC2)CC1 (stereo not drawn) | inactive | inactive |  | 20.9 µM (active) | 13.2 µM (active) | 0.235 µM (active) |  | 7.42 µM (active) | 9.34 µM (active) | 8.33 µM (active) | 
O=C(NCc1ccc(S(=O)(=O)c2cccc(C(F)(F)F)c2)cc1)c1cnc2[nH]ncc2c1 | inactive | inactive |  |  | 0.0148 µM (active) | 0.0833 µM (active) | 0.0263 µM (active) | 0.0209 µM (active) | 0.0148 µM (active) | 0.742 µM (active) | 110%
Cc1cc(C(=O)Nc2cc(Nc3ccc4c(/C=C/c5ccccn5)n[nH]c4c3)ccc2F)n(C)n1 | inactive | inactive |  | 18.6 µM (active) | 18.6 µM (active) |  | 7.42 µM (active) | 6.61 µM (active) |  |  | 
CCC(=O)Nc1cccc(Oc2nc(Nc3ccc(N4CCN(C)CC4)cc3OC)ncc2Cl)c1 | inactive | inactive |  | 20.9 µM (active) | 14.8 µM (active) |  | 11.8 µM (active) | inactive | 18.6 µM (active) |  | 
CCCNC(=O)[C@H]1O[C@@H]1C(=O)N[C@H](C(=O)N1CCC[C@H]1C(=O)OC)C(C)CC (stereo partly drawn) | inactive | inactive |  | 26.3 µM (active) | 2.09 µM (active) | 8.33 µM (active) | 23.5 µM (active) |  |  | 10.5 µM (active) | 
NC[C@@](O)(c1ccc(Cl)cc1)c1ccc(-c2cn[nH]c2)cc1 | inactive | inactive |  | 7.42 µM (active) | 5.25 µM (active) | 4.68 µM (active) | 4.17 µM (active) | 9.34 µM (active) | 7.42 µM (active) | 6.61 µM (active) | 
